The list is not random: actives were taken first. Their share in the collection is about 2.8%.
TGFb SMAD3 inh – TGF-b pathway inhibition; HepG2 CAGA-GFP TGF-b/SMAD3 reporter, GFP fluorescence, 18 h; TGF-beta stimulated, 500 pg/mL final; Potency, µM (series often up to 46.1 µM), without a hit: top-dose activity, negative = inhibition, usual class: inhibitors; 410,000 compounds, 1.2% hits; AID 588855; note: % is set by controls: 0 for no effect and ±100 for the full control effect; nearly all actives have a fitted effect of over 65% in size
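Inhibition was scored as loss of TGF-beta-induced (500 pg/mL final, 18 hours, 37 degrees C) GFP in HEPG2 cells carrying a CAGA-GFP reporter, in DMEM with 1% FBS. Well GFP was summed per cell; Activity was normalised to unstimulated and stimulated DMSO wells, then concentration-response fitting.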
ATXN viability – viability counter-screen for ATXN expression inhibitors. AID 651635. S2 cells (HEK-293 line with an ATXN2-luciferase reporter) viability, CellTiter-Fluor protease fluorescence, 24 h. Potency, µM (highest dose often 56.7 µM), hits mostly cytotoxic. 400,000 compounds, 0.49% hits; note: nearly all actives have a fitted effect of over 40% in size
HepG2 tox – kills HepG2 cells in TGF-b inhibitor counter-screen; AID 588856; 410,000 compounds, 0.76% hits; Potency, µM (doses to about 46.1 µM), without a hit: at the top dose activity change, negative = cytotoxicity, hits mostly cytotoxic; HepG2 CAGA-GFP viability, ATP luminescence, 18 h
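HepG2 CAGA-GFP cells (1000/well, DMEM with 1% FBS) received compound, then TGF-beta at 500 pg/mL final, and were incubated 18 hours at 37 degrees C. Viability was read by CellTiter-Glo luminescence. Media-only wells were set as complete cell-killing and DMSO as no toxicity.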
ATXN2 expr inh – ATXN2 expression inhibition. HEK-293 ATXN2-luciferase reporter, luminescence, 24 h. 360,000 compounds, 0.72% hits. Potency, µM (highest dose often 57 µM), without a hit: at the highest dose activity change, negative = inhibition, most hits filed as inhibitors. AID 1745845; note: % is set by controls: 0 for no effect and ±100 for the full control effect; nearly all actives have a fitted effect of over 55% in size
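ATXN2-luciferase reporter cells (luciferase flanked by upstream and downstream ATXN2 gene portions) were treated 24 h at 37 °C with compounds at up to 57 uM. SteadyGlo luminescence gave expression; GF-AFC fluorescence gave viability.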
HTT ATP protect – Huntington cell model cytoprotection by ATP luminescence; Potency, µM (series often up to 56.4 µM), for the others: cytoprotection (ATP increase), actives largely listed as activators; PC12 HTT-Q103 induced, cytoprotection, ATP luminescence, 40 h; 230,000 compounds, 0.14% hits; note: % of control where 0% means no effect; nearly all actives have a fitted effect of over 45% in size
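PC12 cells with ecdysone-inducible HTT exon 1 Q103-GFP, induced with 100 nM tebufenozide and co-treated with library compounds in a dose series (1536-well, 1500 cells/well). Cytoprotection read as ATP content by ATPlite luminescence.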
HttQ103 aggreg – mutant huntingtin aggregation inhibition; PC12 HttQ103-GFP aggregates, Acumen cytometry, 40 h; Potency, µM (doses to about 46.1 µM), inactives show at the top dose activity change, negative = inhibition, actives largely listed as inhibitors; 220,000 compounds, 1.1% hits; AID 1688; note: % is set by controls: 0 for no effect and ±100 for the full control effect; nearly all actives have a fitted effect of over 60% in size
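Inducible Q103 Huntingtin exon 1–GFP PC12 line, 1500 cells/well in phenol red free DMEM with 5% equine and 5% calf serum. Tebufenozide 100 nM induced expression; compounds titrated; aggregates quantified by cytometry.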
Starred values were filed as active, the others as inactive; i = inactive; ? = inconclusive; · = no result shown; [ ] = another dose, or the depositor's remark. Calls come from the whole dose curve; as a rule, active = well fitted curve in the direction sought with a large enough effect; inconclusive = small, poorly fitted or top-dose-only effect, or another doubt; inactive = no such curve, though single readings can be large; an effect the other way counts as inactive or inconclusive. Potency is the fitted concentration of half-maximal effect.

SMILES	TGFb SMAD3 inh	ATXN viability	HepG2 tox	ATXN2 expr inh	HTT ATP protect	HttQ103 aggreg
O=C(COc1ccc(/C=N/NC(=O)c2cc3ccccc3o2)cc1Br)Nc1ccccc1	3.55µM*	10µM*	-63.4%	?	-99.7%	-7.5%
CCCCCc1cc[n+](CC(=O)c2ccccc2)cc1	0.5%	·	-32.4%	·	·	·
CCOc1ccccc1NC(=O)CCCc1nc2ccccc2c(=O)[nH]1	-10.1%	i	-47.4%	20µM*	-10.4%[10 µM]	30.6%
CCOC(=O)C1=CC[C@@H](c2ccccc2)N(S(=O)(=O)c2ccc(C)cc2)[C@H]1C	?	i	22.4µM*	-2.9%	·	·
COc1ccc(Cn2c(SCc3ccc(C)cc3)nc3cc(OC)c(OC)cc3c2=N)cc1Cl	?	15.8µM*	5.62µM*	28.2µM*	-94.7%[10 µM]	?
CCN1CCN(c2ccc(Cl)cc2NC(=O)c2ccc(-n3nc(C)cc3C)cc2)CC1	-6.4%	i	22.4µM*	?	·	·
CC(=O)Nc1cc(-c2cccc(F)c2)cn2c(-c3ccc(F)c(Cl)c3)cnc12	17.8µM*	?	-46.3%	-29.6%	·	·
CCN(CC)C(=O)C1CCCN(c2ncnc3c2cnn3-c2ccc(Cl)cc2)C1 (stereo not drawn)	-1.9%	?	-24.8%	12.6µM*	·	·
Cc1nnc(N2CCCC(C(=O)NCc3ccccc3F)C2)c2nn(-c3ccccc3)c(C)c12 (stereo not drawn)	14.3%	i	0.2%	-21.0%	·	·
COc1ccc(-c2nc(NC(=O)CSc3nnc(C)s3)ns2)cc1	9.7%	i	4.2%	-1.0%	2.1%[1.9 µM]	11.2µM*
CCOC(=O)c1c(NC(=O)c2ccco2)sc2c1CCCC2	6.7%	i	-15.5%	-2.9%	2.7%	5.7%
CN(C)c1ccc(Sc2ccc3nc(N)nc(N)c3c2)cc1	?	?	0.316µM*	·	·	·
COc1cc(CN2CCC(C(=O)NC(c3ccc(-c4ccccc4)cc3)c3cnccn3)CC2)cc(OC)c1 (stereo not drawn)	?	?	22.4µM*	?	·	·
COc1cc(/C=C2\C=Cc3ccccc32)cc(OC)c1OC	48.5%	·	-26.4%	·	·	·
O=C(Nc1ccccc1)c1ccccc1NS(=O)(=O)c1ccc(Cl)s1	12.6µM*	?	-30.8%	?	8.8%[10 µM]	1.4%
COn1c(C)c(C(C)=O)c2c3nonc3ccc21	-26.1%	i	7.8%	88.0%	5.6%	35.5µM*
O=Cc1ccc(I)cc1	2.3%	·	11.1%	·	·	·
Nc1c(NC/C=C\COc2cc(CN3CCCCC3)ccn2)c(=O)c1=O	·	?	·	2.7%[25.6 µM]	·	·
CCCCCCCn1c2c(c(=N)c3c1CCC3)CCCC2	?	?	-12.5%	1.89µM*	·	·
CCOC(=O)c1sc(NC(=O)c2cc(-c3ccc(C)cc3)nc3ccccc23)c(C#N)c1C	?	i	-12.0%	9.4%	-70.4%	10µM*
CCC(=O)N[C@H]1CC[C@H](C(=O)N(C)c2ccc(-c3nc4ccccc4o3)cc2)C1	·	·	·	22.9%	·	·
Cc1cc(C(=O)CCl)c(C)n1-c1cccc([N+](=O)[O-])c1	?	25.1µM*	-95.0%	?	3.7%[10 µM]	?
Cc1[nH]c2ccccc2c1C(=O)C(C)Sc1nc2ccccc2c(=O)n1Cc1cccnc1 (stereo not drawn)	9.3%	·	-1.6%	·	·	·
CCCCC(=O)NC(c1ccccc1)c1ccc2cccnc2c1O (stereo not drawn)	?	i	-30.1%	?	·	·
Cc1ccccc1NC(=S)NCCO	-2.1%	i	-4.6%	-19.0%[11.3 µM]	-28.4%	2.6%
Oc1ccc(Cl)cc1CNC1CCCCC1	-1.4%	i	-14.2%	-16.9%	·	·
CC1CN(CC(=O)NCC2(N3CCOCC3)CCCC2)Cc2cc(Cl)ccc2O1 (stereo not drawn)	·	i	·	·	·	·
